Compound activity as filed in PubChem.
The list is not random: actives were taken first. Their share in the collection is about 19%.
Giardia kill: kills Giardia lamblia; Giardia lamblia trophozoite viability; activity change, % at 7.66 µM, hits read low; 340,000 compounds, 0.15% hits; AID 540267; in the data active = activity change below about -80%; inconclusive = between about -30% and that limit;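 also: parasites exposed to compound for two days anaerobically before the ATP read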
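Giardia trophozoites, 100 cells per well, were exposed to compounds for 48 hrs at 37 deg C under anaerobic conditions; viability was then read as ATP content by bioluminescence after 15-30 min at room temperature.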
TDP1 cell noCPT: qHTS for Inhibitors of human tyrosyl-DNA phosphodiesterase 1 (TDP1): qHTS in cells in absence of CPT | DT40 Tdp1-/- hTDP1 cells, no CPT, ATP luminescence, 48 h | Potency, µM (top dose mostly 46.2 µM), for inactives: at the highest dose activity change, negative = growth inhibition, usual class: inhibitors | 420,000 compounds, 15% hits; also: potency is read from the fitted curve at half-maximal effect; nearly all actives have a fitted effect of over 55% in size
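Camptothecin absent (DMSO only). Human TDP1-complemented DT40 knockout cells, 400 cells/well, 37 °C for minimum 48 hr; ATP measured via CellTiter-Glo, 30 min dark incubation, luminescence.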
IL1B secr inh: blocks inflammasome-driven IL-1 beta release; THP-1 LPS/ATP IL-1B secretion, AlphaLISA, 16 h; active compounds read low; activity change, % at 57.5 µM; 360,000 compounds, 4.7% hits; AID 743279; in the data active = activity change below about -50%; inconclusive = mostly about -30% to -49%
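Secreted IL-1B measured by AlphaLISA bead assay after 16 h compound exposure of THP-1 cells; compounds (final up to 57.5 uM) added 1 h before LPS (250 ng/mL) and ATP (1.25 mM) stimulation; lower signal means less secretion.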
ELG1 DNA repair: blocks ELG1-dependent DNA repair in HEK293T cells. HEK293T ELG1-luciferase reporter, luminescence, 16 h; DNA damage induced by 5-fluorouridine. Potency, µM (titrated, usually from 46.1 µM), without a hit: at the highest dose activity change, negative = inhibition, actives largely listed as inhibitors. 330,000 compounds, 2.3% hits; also: potency is read from the fitted curve at half-maximal effect; nearly all actives have a fitted effect of over 55% in size
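Step one: seed 2,000 cells per well. Step two: pin-transfer compound or DMSO alongside 5-fluorouridine. Step three: incubate 16 hr, 37 °C, 5% CO2. Step four: add ONE-Glo, wait 30 min, read luminescence.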
TDP1 block: inhibitors of human tyrosyl-DNA phosphodiesterase TDP1. Potency, µM (titrated, usually from 130 µM), for the others: at the top dose activity change, negative = inhibition, hits mostly inhibitors. recombinant TDP1, AlphaScreen DNA substrate cleavage. Q9NUW8. AID 485290. 350,000 compounds, 0.28% hits; also: potency is read from the fitted curve at half-maximal effect; nearly all actives have a fitted effect of over 40% in size
Target sequence (Q9NUW8 whole entry, looked up): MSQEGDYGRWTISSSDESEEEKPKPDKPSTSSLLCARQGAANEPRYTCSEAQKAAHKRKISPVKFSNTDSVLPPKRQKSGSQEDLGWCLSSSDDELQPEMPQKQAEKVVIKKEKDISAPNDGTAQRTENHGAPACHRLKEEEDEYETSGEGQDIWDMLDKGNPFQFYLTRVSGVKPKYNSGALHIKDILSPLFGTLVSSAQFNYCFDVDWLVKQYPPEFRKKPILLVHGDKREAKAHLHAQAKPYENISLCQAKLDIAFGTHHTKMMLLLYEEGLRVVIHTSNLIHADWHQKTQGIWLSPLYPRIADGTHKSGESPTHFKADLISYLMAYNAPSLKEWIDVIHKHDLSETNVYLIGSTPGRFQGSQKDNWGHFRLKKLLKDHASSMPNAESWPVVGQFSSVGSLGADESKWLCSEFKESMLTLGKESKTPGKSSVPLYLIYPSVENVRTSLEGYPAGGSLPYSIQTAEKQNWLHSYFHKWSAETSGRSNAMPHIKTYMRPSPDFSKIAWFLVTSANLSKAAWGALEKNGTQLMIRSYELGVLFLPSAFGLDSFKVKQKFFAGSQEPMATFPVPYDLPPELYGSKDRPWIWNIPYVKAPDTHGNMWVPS
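Enzyme-compound mixtures sat 15 min at room temperature, followed by a 5 min reaction with 15 nM final substrate and 10 min with AlphaScreen beads. Recombinant human Tdp1 was used at 1 nM final.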
TDP1 cell CPT: growth inhibition of DT40 Tdp1-/-;hTDP1 cells with camptothecin (screen for TDP1 inhibitors); chicken DT40 Tdp1-/-;hTDP1 cells + 20 nM CPT, ATP luminescence, 48 h; Potency, µM (highest dose often 46.2 µM), inactives show at the top dose activity change, negative = growth inhibition, usual class: inhibitors; 420,000 compounds, 12% hits; AID 686979; also: potency is read from the fitted curve at half-maximal effect; nearly all actives have a fitted effect of over 55% in size
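Chicken DT40 Tdp1-/- cells complemented with human TDP1, 400 cells/well, exposed to compounds plus 20 nM camptothecin for at least 48 h at 37 C; viability read as ATP content by CellTiter-Glo luminescence.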
* marks the source's active call; other numbers are inactive results; ? = inconclusive; / = no result shown; [ ] = remark or other dose. Unless noted, calls follow the shape of the dose curve; as a rule, active = well fitted curve in the direction sought with a large enough effect; inconclusive = small, poorly fitted or top-dose-only effect, or another doubt; inactive = no such curve, though single readings can be large; an effect the other way counts as inactive or inconclusive. % is scaled to controls: 0 for no effect and ±100 for the full control effect.

SMILES | Giardia kill | TDP1 cell noCPT | IL1B secr inh | ELG1 DNA repair | TDP1 block | TDP1 cell CPT
O=C(O)c1cc(NC(=O)c2ccccc2[N+](=O)[O-])ccc1O | -13.4 | -23.8% | 0.9 | 9.5% | -2.4% | 5.5%
CC1=C(C(=O)OCc2ccccc2)C(c2ccc(N(C)C)cc2)NC(=O)N1 (centres undefined) | -5.1 | -23.0% | -60.1* | -8.1% | 5.2% | -23.4%
COc1ccc(Cl)cc1C(=O)Nn1c(-c2cccs2)nc2ccccc2c1=O | 7.0 | ? | ? | 6.51µM* | 5.6% | 10.3µM*
COc1ccc(CN(Cc2ccccc2)C(=O)c2ccccc2N)cc1COc1ccc(NC(C)=O)cc1 | / | / | / | / | 1.0% | /
CSCCC(C(=O)N(C)CC(=O)Nc1cccc(F)c1)N1C(=O)c2ccccc2C1=O (centres undefined) | 41.9 | 3.4% | -6.5 | 1.6% | 2.1% | 4.4%
O=C(c1cccc(Br)c1)N1CCN(c2ccccn2)CC1 | 13.5 | -24.1% | -0.7 | / | / | -18.5%
CC1(C(=O)Nc2ccc3c(c2)OCCO3)CCC(=O)N1CCOc1ccccc1 (centres undefined) | / | 4.7% | -11.6 | / | / | -12.8%
Cc1nnc(NC(=O)C2=COCCO2)s1 | -17.4 | 7.4% | 9.3 | ? | / | 6.1%
CC(=O)Nc1cc2cc(NS(=O)(=O)c3ccc(C)cc3)ccc2oc1=O | -14.6 | -9.7% | -9.5 | 5.7% | / | -8.9%
O=C(N/N=C/c1ccccc1OCc1ccccc1)c1cccs1 | 6.6 | 14.6µM* | -0.7 | 4.1% | 6.7% | ?
Cc1ccc(C2NC(c3ccc4c(c3)OCO4)=CC(c3cc(Br)ccc3O)N2)cc1 (centres undefined) | 9.7 | 4.47µM* | / | / | 3.5% | 7.94µM*
O=C(COC(=O)c1ccccc1C(=O)OCC(=O)NCCc1c[nH]c2ccccc12)NCCc1c[nH]c2ccccc12 | -3.4 | 23.1µM* | -20.4 | ? | 6.4% | ?
CCN1CCS/C1=C\C=C\C1=[N+](CC)CCS1 | 12.5 | 0.206µM* | -16.5 | 0.58µM* | 6.0% | 0.731µM*
Cc1cccc(C(C(=O)NC2CCCCC2)N(C(=O)c2csnn2)C2CC2)c1 (centres undefined) | 1.6 | -17.2% | 4.7 | 0.1% | 0.0% | -7.2%
CC(C)N(Cc1nc(-c2ccccc2)no1)C(=O)C1CCCCC1 | 9.3 | ? | 9.3 | -2.0% | 3.9% | ?
CCCNC(=O)C1(C)CCCN(C(=O)c2cc(C)n(C(C)(C)C)n2)C1 (centres undefined) | / | ? | 27.0 | / | / | ?
Cc1ccc(S(=O)(=O)CCC(=O)OCC(=O)Nc2cc(S(=O)(=O)N3CCOCC3)ccc2C)cc1 | 6.0 | ? | 1.7 | -3.5% | 2.3% | ?
COc1ccc(S(=O)(=O)N2CCC(Cc3ccccc3)CC2)cc1NC(C)=O | 2.8 | 4.5% | 0.6 | 19.9% | 3.6% | -7.5%
CNC(=S)N/N=C(\C)c1ccc2c(c1)OCO2 | 22.1 | ? | ? | ? | 4.9% | 20.9%
COC(=O)c1ccc(NC(=O)C2CCN(c3ncnc4c3nc3n4CCCCC3)CC2)cc1 | / | ? | / | / | 7.5% | ?
COc1cc(Cl)c(CN2CCOc3ccc(CN4CCCCC4CO)cc3C2)cc1OC (centres undefined) | / | ? | / | / | / | 0.9%[9.04 µM]
COc1cc([N+](=O)[O-])ccc1NC(=O)COC(=O)c1c[nH]c(=O)[nH]c1=O | -6.3 | 11.0% | 5.0 | ? | 0.9% | 4.8%
CCN(CC)C(=O)C1CCCc2c1[nH]c1ccc(Cl)cc21 (centres undefined) | -8.3 | ? | -1.2 | ? | -5.2% | -20.3%
CSCCC=O | / | / | / | / | 17.2% | /
O=C(Nc1sc2c(c1C(=O)NCCCO)CCCC2)c1ccccc1 | -5.5 | -25.3% | -69.0* | ? | / | -26.7%
SMILES | Giardia kill | TDP1 cell noCPT | IL1B secr inh | ELG1 DNA repair | TDP1 block | TDP1 cell CPT
O=C(NCC(c1ccc(F)cc1)N1CCOCC1)c1ccc(-c2ccccc2)cc1 (centres undefined) | -3.0 | ? | -11.1 | ? | -0.1% | 16.4µM*
CCOC(=O)c1cnc2nc(C)[nH]n2c1=O | -11.2 | 9.2% | 9.6 | 10.3% | 3.3% | -6.2%
Cc1oc2cc3oc(=O)c(CCC(=O)NCCCN4CCOCC4)c(C)c3cc2c1C | -6.7 | ? | ? | ? | / | 23.1µM*
CCC1C/C(=C\c2cccnc2)C(=O)/C(=C/c2cccnc2)C1 (centres undefined) | -28.7 | 4.61µM* | ? | 2.59µM* | 2.7% | 3.26µM*
O=C(Nc1cccc(NC(=O)c2nccc3ccccc23)c1)c1ccco1 | -8.9 | 10.3µM* | 3.5 | -12.2% | 6.2% | ?
COc1cccc(CNC(=O)CN(c2ccc(C)cc2)S(=O)(=O)N(C)C)c1OC | / | -16.5% | / | / | 1.3% | -14.1%
CCC(C)c1ccc(NC(=O)C2CCCN(c3ncccn3)C2)cc1 (centres undefined) | 17.0 | 18.4µM* | 41.5 | 10.3% | -2.1% | 20.6µM*
Oc1cccc(/C=N/N2CCN(C3c4ccccc4-c4ccccc43)CC2)c1 | ? | ? | -56.7* | -3.2% | 7.1% | ?
CC(=O)N1c2ccccc2N(Cc2ccc(C)cc2C)C(=O)C1(C)C | -1.5 | 5.8µM* | 84.4 | -12.7% | 5.9% | 6.51µM*
Cc1ccc(/C=N/n2cc(-c3ccccc3)[nH]c2=S)s1 | 9.6 | 5.17µM* | 11.2 | ? | 2.5% | 8.2µM*
Cc1cccc(N2CCN(C(=O)c3cnn(-c4ccccc4Cl)c3C3CCN(C(=O)OC(C)(C)C)CC3)CC2C)c1 (centres undefined) | / | 13µM* | / | / | 3.2% | ?
COc1cc(OC)cc(-c2cc3ccc(OC)cc3cn2)c1 | ? | 13µM* | -3.6 | ? | -5.4% | 16.4µM*
Cc1nc(CN(C)C(=O)c2ccccc2OC2CCN(S(C)(=O)=O)CC2)cs1 | -6.9 | -17.6% | 3.0 | 0.8% | -1.2% | 1.2%
COc1cc(NC(=O)c2cccc(C)c2)ccc1NC(=O)c1cc2ccccc2o1 | 6.5 | 3.66µM* | 21.4 | 19.1% | / | ?
CC(C)NC(=O)c1cn(C2CCC(NC(=O)C(C)(C)C)CC2)nn1 (centres undefined) | / | -11.6% | / | / | / | 13.9%[9.04 µM]
COc1ccc2c(c1)c1ncnc(N3CCN(Cc4ccc5c(c4)OCO5)CC3)c1n2C | / | / | / | 16.4µM* | 4.8% | /
